Assay results: PubChem BioAssay (NCATS)
Records with an inconclusive call do not appear. Active and inactive are the calls of the source. Calls come from the whole dose curve; as a rule, active = well fitted curve in the direction sought with a large enough effect; inconclusive = small, poorly fitted or top-dose-only effect, or another doubt; inactive = no such curve, though single readings can be large; an effect the other way counts as inactive or inconclusive.

Assays:
[1] = MCF7 Cancer Cell Toxicity qHTS against the NCATS CANVASS Library (AID 1347369); conditions: MCF7 viability, ATP luminescence (CellTiter-Glo), 72 h; series mostly up to 46 µM
How it was run: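 Luminescent ATP signal (CellTiterGlo) served as the cytotoxicity read-out after MCF7 breast cancer cells had been incubated 72 hr at 37C with natural products in an 11-point titration.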

[2] = qHTS for ATAD5 Antagonist screened against the NCATS CANVASS Library (AID 1347370); conditions: HEK293T-ATAD5-luc, 5-FUrd stimulated, luminescence, 16 h; series mostly up to 46.1 µM;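 note: HEK293T cells carrying an ATAD5 luciferase reporter co-treated with 10 µM 5-fluorouridine; nearly all actives have a fitted effect of over 65% in size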
How it was run: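 HEK293T cells with a stably integrated ATAD5-controlled luciferase reporter were exposed to compounds (11-pt) alongside 10 uM 5-fluorouridine as ATAD5 stabilizer for 16hr at 37C. Viability was read by CellTiter-Fluor fluorescence, then ATAD5 by luminescence.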

[3] = J3T Cancer Cell Toxicity qHTS against the NCATS CANVASS Library (AID 1347371); conditions: J3T dog glioma viability, ATP luminescence, 72 h; series mostly up to 46.1 µM;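 note: J3T is a canine glioma cancer cell line seeded at 500 cells per well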
How it was run: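 Viability of the J3T glioma line from dog is scored by ATP luminescence after a 72 hr incubation with natural products.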

[4] = target: Nuclear receptor subfamily 1 group I member 3 (Homo sapiens) (UniProt Q14994); assay: qHTS for Constitutive Androstane Receptor (CAR) Antagonist screened against the NCATS CANVASS Library (AID 1347372); conditions: HepG2-hCAR-CYP2B6 luciferase, CITCO-stimulated antagonist mode; series mostly up to 46.1 µM;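 note: cells stimulated with 50 nM CITCO agonist so inhibition reflects antagonism; luciferase from CYP2B6 promoter reporter driven by hCAR in HepG2 cells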
How it was run: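 HepG2-CYP2B6-hCAR double-stable cells plated, 4hr attach; cpd pin-transferred; CITCO 50 nM final; 24hr 37C/5% CO2; CellTiter-Fluor 1hr (fluorescence), then ONE-Glo luminescence.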

[5] = target: Nuclear receptor subfamily 1 group I member 3 (Homo sapiens) (UniProt Q14994); assay: qHTS for Constitutive Androstane Receptor (CAR) Agonist screened against the NCATS CANVASS Library (AID 1347373); conditions: HepG2-hCAR-CYP2B6 luciferase reporter, ONE-Glo luminescence; series mostly up to 46.1 µM;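 note: every well also contained 1.5 µM PK11195 alongside the test compound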
How it was run: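 CAR agonism is scored as CYP2B6-promoter luciferase induction in a double-stable transfected HepG2 line, where 1.5uM PK11195 is included in each well. Compounds were tested over a 24hr exposure.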

[6] = 10-beta competent E. coli microbial cell viability qHTS against the NCATS CANVASS Library (AID 1347376); conditions: E. coli 10-beta viability, BacTiter-Glo ATP luminescence, overnight; series mostly up to 46.1 µM
How it was run: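 Cytotoxicity toward competent E. coli is scored from cellular ATP content via BacTiter-Glo luminescence following overnight compound exposure at 37C, 5% CO2.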

[7] = DH5-alpha competent E. coli microbial cell viability qHTS against the NCATS CANVASS Library (AID 1347377); conditions: BacTiter-Glo ATP luminescence, overnight; at 46.1 µM (top of the series)
How it was run: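 Cell viability of competent DH5-alpha E. coli is scored from ATP content by luminescence. Cells sit overnight at 37C with compound across an 11-point concentration series.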

[8] = qHTS for H2AX Agonists against the NCATS CANVASS Library (AID 1347378); conditions: CHO-K1 H2AX phosphorylation, HTRF TR-FRET, 3 h; series mostly up to 76.9 µM
How it was run: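 TR-FRET readout (ex 320 nm, em 665/620 nm ratio) of phospho-H2AX (S139) in CHO-K1 lysates. Cells treated 3 hr at 37C with compound titration, 0.76% DMSO; lysis 30 min, antibody detection 24 hr at RT.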

[9] = qHTS for Inflammasome Signaling Inhibitors: IL-1-beta AlphaLISA screen against the NCATS CANVASS Library (AID 1347379); conditions: THP-1 LPS/ATP, IL-1B AlphaLISA secretion, 16 h; at 57.5 µM (top of the series);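 note: human THP-1 cells primed with LPS then triggered with ATP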
Description: Natural products and their derivatives continue to be wellsprings of nascent therapeutic potential. However, many laboratories have limited resources for biological evaluation, leaving their previously isolated or synthesized compounds largely or completely untested. To address this issue, the Canvass library of natural products was assembled (https://tripod.nih.gov/canvass), in collaboration with academic and industry researchers, for quantitative high-throughput screening (qHTS) across a diverse set of cell-based and biochemical assays. […] The library was formatted into 1536-well plates and evaluated in 50 qHTS (in an 11-pnt concentration series) bioassays with broad scope of disease-relevant mechanisms. The resulting data set from 50 different assays was then systematically analyzed to identify overall trends and specific natural products with interesting biological activities. […]
IL-1-beta qHTS protocol: Three microliters containing 3000 THP-1 cells were dispensed into the wells of solid, white, tissue culture treated Greiner 1,536-well plates. […] The AlphaLISA signal was read by a PerkinElmer EnVision plate reader with an ultrasensitive luminescence detector and 1536 Plate HTS AlphaScreen aperture (excitation of 680nm and emission of 615nm).

[10] = qHTS for Antimalaria activity screened against the NCATS CANVASS Library (AID 1347380);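 note: Plasmodium falciparum strain Dd2 asexual parasites grown in red blood cells; nearly all actives have a fitted effect of over 40% in size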; conditions: P. falciparum Dd2 growth, SYBR Green fluorescence, 72 h; series mostly up to 28.7 µM
How it was run: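 Growth inhibition of asexual erythrocytic P. falciparum Dd2 was quantified by SYBR Green DNA staining. Cultures grew 72 h with compound (11-point series) in hypoxic gas at 37C; lysis and staining lasted 18 h.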

Measured: outcome

Chain of Nuclear receptor subfamily 1 group I member 3 (Homo sapiens) (Q14994 whole entry, looked up): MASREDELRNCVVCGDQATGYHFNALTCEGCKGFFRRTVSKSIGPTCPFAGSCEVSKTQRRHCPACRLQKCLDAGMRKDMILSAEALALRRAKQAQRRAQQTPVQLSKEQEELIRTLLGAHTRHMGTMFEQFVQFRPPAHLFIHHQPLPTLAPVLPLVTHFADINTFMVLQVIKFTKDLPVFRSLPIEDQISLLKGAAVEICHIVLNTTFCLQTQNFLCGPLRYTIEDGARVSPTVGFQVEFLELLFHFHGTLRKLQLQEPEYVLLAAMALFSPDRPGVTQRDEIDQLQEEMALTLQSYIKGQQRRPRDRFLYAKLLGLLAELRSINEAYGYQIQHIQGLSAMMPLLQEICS

COc1ccc2[nH]cc(CCNC(C)=O)c2c1
inactive: all assays above
